Data on 52 molecules can be found in PubChem BioAssay AID588519 (ICCB-Longwood Screening Facility, Harvard Medical School, 2011).

In the experiment the target is Genome polyprotein (Poliovirus type 1 (strain Mahoney)) (UniProt P03300). Description: poliovirus RdRp elongation inhibitors, primary screen, biochemical, fluorescence polarization, total intensity (AID 588519). As to z-score: compound at 16.7 µg/mL. Particulars: poliovirus polymerase elongation, stronger effect = lower value; for % elongation: compound at 16.7 µg/mL; for z-score: measured here: FP z-score.
Sequence of Genome polyprotein (Poliovirus type 1 (strain Mahoney)) (P03300 1749-2209 limits assumed): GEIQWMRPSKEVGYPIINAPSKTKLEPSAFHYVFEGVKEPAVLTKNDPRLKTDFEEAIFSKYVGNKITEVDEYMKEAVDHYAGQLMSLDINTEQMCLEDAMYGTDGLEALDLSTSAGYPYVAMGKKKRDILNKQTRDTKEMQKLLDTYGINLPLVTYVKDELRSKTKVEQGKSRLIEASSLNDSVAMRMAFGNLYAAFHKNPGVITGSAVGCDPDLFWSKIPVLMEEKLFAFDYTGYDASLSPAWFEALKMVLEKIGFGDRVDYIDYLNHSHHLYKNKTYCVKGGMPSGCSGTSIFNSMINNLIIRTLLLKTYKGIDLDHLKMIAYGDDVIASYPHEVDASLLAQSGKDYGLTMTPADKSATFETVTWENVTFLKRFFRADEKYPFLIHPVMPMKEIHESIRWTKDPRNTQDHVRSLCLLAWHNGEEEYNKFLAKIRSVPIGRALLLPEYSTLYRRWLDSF
Where [1] appears, read: measured here: total intensity read-out.

The whole screen tested about 150,000 compounds, of which about 1,000 (0.67%) were called active. Rule as the data show it: active = % elongation below about 90%; inactive = the rest, inconclusive results apart. Many of the other results were omitted from the sample, so actives are more common in it than they were.

With `COc1ccc(-c2cc(C(=O)Nc3sc4c(c3C(N)=O)CCCC4)no2)cc1`, the % elongation was 100% (inactive) and the z-score was determined as -0.5. Under setting [1], the % elongation was determined as 102%.

On to `CCc1c(C)sc(NC(=O)c2cccs2)c1C(N)=O`, for which the % elongation is 74% (active) and the z-score is -2.8. In addition, the % elongation under setting [1] amounted to 79%.

With `COC(=O)c1c(NC(=O)c2cccs2)sc2c1C(C(=O)OC)CC2` (stereo unspecified), the % elongation was 99% (inactive) and the z-score is -0.7. The % elongation under setting [1] was 97%.

For `CCOC(=O)C1(C(=O)OCC)CCN(S(=O)(=O)c2ccc(C)cc2)c2ccccc2C1=O`, the % elongation is 107% (inactive) and the z-score is 0.2. Further, the % elongation under setting [1] came to 102%.

In the case of `C=C(C)CNC(=S)N=Nc1c(O)n(C)c2ccccc12`, the % elongation is 98% (inactive) and the z-score is -0.4. Also, the % elongation under setting [1] amounted to 101%.

Consider `O=C(Nc1ccc(S(=O)(=O)C(F)F)cc1)c1cccnc1N1CCCC1`, for which the % elongation is 102% (inactive) and the z-score worked out at -0.3. For the same molecule, the % elongation under setting [1] was 104%.

`Cc1cc(Nc2ccc(Cl)cc2)c2ccccc2n1`: the % elongation was 92% (inactive) and the z-score stood at -1. The % elongation under setting [1] is 93%.

With `CCOC(=O)c1c(C)c(-c2ccccc2)n(CC(=O)N2CCN(c3ccccn3)CC2)c1C`, the % elongation was 99% (inactive) and the z-score is -0.8. Also, the % elongation under setting [1] was 104%.

As to `COC(=O)CSc1nnc2c(n1)[nH]c1ccccc12`, the % elongation is 102% (inactive) and the z-score is 0.2. For the same molecule, the % elongation under setting [1] is 108%.

With `COc1ccc(OCCCn2c(C3CC(=O)N(c4ccc(F)cc4)C3)nc3ccccc32)cc1` (stereo unspecified), the % elongation is 109% (inactive) and the z-score turned out to be 0.4. Further, under setting [1], the % elongation came to 110%.

As to `Cc1ccc(OCCn2cc(C(=O)c3ccccc3)c3ccccc32)cc1`, the % elongation was 100% (inactive) and the z-score is -0.4. For the same molecule, the % elongation under setting [1] turned out to be 96%.

`Cc1sc2nc(COC(=O)C(NC(=O)c3ccco3)C(C)C)[nH]c(=O)c2c1C` (stereo unspecified): the % elongation was 94% (inactive) and the z-score was -1.2. Under setting [1], the % elongation was found to be 219%.

With `Cc1ccc(N2C(=O)NC(=O)/C(=C\c3ccco3)C2=O)c(C)c1`, the % elongation is 99% (inactive) and the z-score was found to be -0.2. Besides, the % elongation under setting [1] amounted to 97%.

Regarding `Cc1ccc2nc(C)c3c(c2c1)N(c1ccccc1)CC3`, the % elongation was 89% (active) and the z-score was -2.3. In addition, the % elongation under setting [1] was determined as 89%.

As for `CCOc1ccccc1NC(=O)Cn1c2ncccc2c(=O)n1-c1ccc(C)c(C)c1`, the % elongation is 107% (inactive) and the z-score was 0. Moreover, the % elongation under setting [1] worked out at 105%.

Take `CCC(C)NC(=O)C1c2ccccc2C(=O)N1Cc1ccccc1` (stereo unspecified): the % elongation is 102% (inactive) and the z-score was 0.2. In addition, the % elongation under setting [1] worked out at 102%.

As to `COc1ccc(C/C(C#N)=C/N2CCN(c3ccccc3F)CC2)cc1`, the % elongation was 102% (inactive) and the z-score is 0.1. The % elongation under setting [1] was determined as 107%.

In the case of `O=C1Cc2ccccc2C(=O)N1Cc1ccccn1`, the % elongation was 85% (active) and the z-score was -1.9. For the same molecule, the % elongation under setting [1] came to 83%.

With `Nc1nnc(-c2ccc(Cn3c(-c4cncs4)nc4ccccc43)cc2)s1`, the % elongation is 63% (active) and the z-score was -5.6. For the same molecule, the % elongation under setting [1] came out at 75%.

Take `O=C1C(Nc2ccc(O)cc2)=C(n2nnc3ccccc32)C(=O)c2ccccc21`: the % elongation is 79% (active) and the z-score is -2.2. Further, under setting [1], the % elongation was determined as 79%.

For `Cc1cc(C)c(C(=O)COC(=O)c2ccc(N(C)C)cc2)c(C)c1`, the % elongation was 104% (inactive) and the z-score was -0.3. Besides, under setting [1], the % elongation turned out to be 97%.

For the molecule `COC1CC(O[C@@H]2[C@H](C)[C@H](OC3OC(C)CC(N(C)C)C3OC(C)=O)[C@H](C)CC3(CO3)C(=O)[C@@H](C)C(OC(C)=O)[C@H](C)[C@H](C)OC(=O)[C@@H]2C)OC(C)C1OC(C)=O` (stereo partly specified), the % elongation was 100% (inactive) and the z-score came out at 0.2. In addition, the % elongation under setting [1] worked out at 103%.

Turning to `O=C(O)COc1cc(Br)c(Br)c(Br)c1O`, the % elongation was 102% (inactive) and the z-score was 0.1. The % elongation under setting [1] was determined as 92%.

As for `CCN(C(=O)CSc1nnc2scc(-c3cccc(OC)c3)n12)c1ccccc1`, the % elongation is 103% (inactive) and the z-score was 0.2. Moreover, the % elongation under setting [1] turned out to be 100%.

Take `CCOc1ccc(NC(=O)c2c(NC(=O)Cc3ccccc3)sc3c2CCC(C)C3)cc1` (stereo unspecified): the % elongation is 83% (active) and the z-score was -3.6. Moreover, under setting [1], the % elongation was found to be 84%.

As to `COc1ccc(NC(=S)N2CCCCC2)cc1`, the % elongation is 100% (inactive) and the z-score was -0.3. Also, the % elongation under setting [1] is 108%.

Take `Cc1noc(C)c1CSc1nnc(-c2ccccc2Br)n1Cc1ccccc1`: the % elongation is 96% (inactive) and the z-score was -0.6. Moreover, under setting [1], the % elongation was 102%.

As for `Cc1ccccc1CN1CCN(CC(=O)NCc2cccs2)C1=O`, the % elongation was 98% (inactive) and the z-score was -0.7. For the same molecule, the % elongation under setting [1] was found to be 103%.

Regarding `Cc1cc(SCc2ccccc2)nc2ccccc12`, the % elongation was 103% (inactive) and the z-score was determined as 0.4. Besides, the % elongation under setting [1] was 102%.

As for `Cc1c(C(=O)NC(C)CCc2ccccc2)oc2c1C(=O)CCC2` (stereo unspecified), the % elongation was 102% (inactive) and the z-score amounted to 0. For the same molecule, under setting [1], the % elongation is 102%.

Regarding `COc1cc(NC(=O)CN2CCN(S(=O)(=O)c3ccc(Br)cc3)CC2)cc(OC)c1`, the % elongation was 114% (inactive) and the z-score is 1.5. For the same molecule, the % elongation under setting [1] is 102%.

Consider `Cc1ccc(S(=O)(=O)c2no[n+]([O-])c2S(=O)(=O)c2ccc(C)cc2)cc1`, for which the % elongation was 79% (active) and the z-score was -2.2. Besides, under setting [1], the % elongation stood at 69%.

As to `O=C(CSc1nnc(-c2ccncc2)n1-c1ccccc1)Nc1ccccc1`, the % elongation is 100% (inactive) and the z-score is -0.8. In addition, the % elongation under setting [1] came out at 96%.

Consider `COc1cc(/C=N/NS(=O)(=O)c2cc(C)ccc2C)cc(OC)c1O`, for which the % elongation is 104% (inactive) and the z-score is 0.3. In addition, under setting [1], the % elongation is 124%.

Turning to `CCOC(=O)c1c(NC(=O)Cc2coc3ccc(CC)cc23)sc2c1CCC2`, the % elongation was -3% (active) and the z-score was -8.5. Under setting [1], the % elongation amounted to 25%.

As to `CC(C)(C)NC(=O)C1CCN(S(=O)(=O)c2ccccc2)CC1`, the % elongation is 101% (inactive) and the z-score was 0.1. The % elongation under setting [1] was found to be 103%.

On to `Cc1cc(C)c(C(N)=O)c(SCC(=O)Nc2c(C)n(C)n(-c3ccccc3)c2=O)n1`, for which the % elongation is 103% (inactive) and the z-score amounted to 0.1. The % elongation under setting [1] worked out at 97%.

Consider `CCOCCCNC(=O)c1c(NC(=O)Cc2coc3c(C)c(C)ccc23)sc2c1CCC2`, for which the % elongation is 116% (inactive) and the z-score is 0.1. The % elongation under setting [1] stood at 117%.

In the case of `CCn1c(C(C)C)n[nH]c1=S`, the % elongation was 103% (inactive) and the z-score was found to be 0.6. Moreover, under setting [1], the % elongation was 102%.

In the case of `CC(c1ccccc1)n1c(N)c(C#N)c2nc3ccccc3nc21` (stereo unspecified), the % elongation is 97% (inactive) and the z-score worked out at -1.4. For the same molecule, under setting [1], the % elongation came out at 106%.

`CCOC(=O)C1=C(C)NC(=O)NC1c1c(Cl)nc2c(C)cccn2c1=O` (stereo unspecified): the % elongation is 104% (inactive) and the z-score is 0. Further, the % elongation under setting [1] worked out at 109%.

As for `CCNC(=O)C1CCCN(S(=O)(=O)N(CC)c2ccc(OCC)cc2)C1` (stereo unspecified), the % elongation was 103% (inactive) and the z-score was 0.5. In addition, the % elongation under setting [1] came to 105%.

For `COC(=O)CC(N)c1ccc(Cl)cc1` (stereo unspecified), the % elongation is 103% (inactive) and the z-score was 0.2. Moreover, under setting [1], the % elongation was determined as 106%.

With `CCN(CC)CCN1COc2c(cc(Cl)c3cccnc23)C1`, the % elongation was 84% (active) and the z-score was -5.8. Moreover, under setting [1], the % elongation turned out to be 80%.

As to `O=C(c1cccc(Cl)c1)N1CCN(CCc2ccncc2)CC1`, the % elongation was 21% (active) and the z-score was -6.3. For the same molecule, the % elongation under setting [1] amounted to 37%.

Turning to `N#Cc1c(/N=C/c2c(O)[nH]c(=O)[nH]c2=O)sc2c1CCC2`, the % elongation is 110% (inactive) and the z-score turned out to be 1.2. The % elongation under setting [1] was 130%.

Take `O=C(Cc1ccccc1)Nc1sc2c(c1C(=O)Nc1ccc(Br)cc1)CCC2`: the % elongation is 102% (inactive) and the z-score turned out to be -0.1. Moreover, under setting [1], the % elongation stood at 106%.

As to `NC(=S)N1CCCCC1`, the % elongation is 99% (inactive) and the z-score came to -0.1. Besides, under setting [1], the % elongation is 100%.

On to `CCN1CCN(C(=O)C2CCCCC2C(=O)O)CC1` (stereo unspecified), for which the % elongation was 102% (inactive) and the z-score is 0. The % elongation under setting [1] came out at 103%.

Regarding `O=C1S/C(=C/c2cc3c(cc2Cl)OCO3)C(=O)N1c1ccccc1`, the % elongation is 100% (inactive) and the z-score is -0.4. In addition, the % elongation under setting [1] came out at 103%.

With `C=CCn1ccc2c(OCC(=O)c3ccccc3)cccc2c1=O`, the % elongation is 104% (inactive) and the z-score was found to be 0.6. Further, the % elongation under setting [1] worked out at 101%.

As for `CCN(Cc1ccccc1)C(=O)c1cccc(N2C(=O)CCC2=O)c1`, the % elongation was 101% (inactive) and the z-score stood at -0.5. Also, the % elongation under setting [1] is 103%.
